# From PubChem BioAssay (Tox21)
# Values joined by “and” are separate entries in the source; they are usually repeats but may differ in a detail not shown here. Equal entries are not always repeated. Inconclusive results are not listed. Entries that show only a call come without a potency. Some compounds were tested as several samples or in several runs, with calls that do not always agree. Active and inactive are the calls of the source. The call rests on the fitted dose curve; in most records, active means well fitted curve in the direction sought with a large enough effect in the repeat runs; inconclusive means weak or mixed curves; inactive means no such curve, though single readings can be large; an effect the other way counts as inactive or inconclusive.
# Key:
# [1] = qHTS assay to identify small molecule agonists of the RXR signaling pathway - cell viability counter screen (AID 1159529); details: RXR-alpha-bla HEK293T viability, CellTiter-Glo, 16 h; series mostly up to 76.8 µM; further: nearly all actives have a fitted effect of over 50% in size;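 on activity change, negative = cytotoxicity: HEK 293T cells carrying an RXR-alpha UAS beta-lactamase reporter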
# How it was run: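 Counter screen: CellTiter-Glo luminescence. Cells: RXR-alpha-UAS-bla HEK 293T. Medium: 2% charcoal-stripped FBS. Treatment: 16 h, 37 C. Reagent incubation: 30 min, RT.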
# [2] = qHTS assay to identify small molecule antagonists of the retinoid acid receptor (RAR) signaling pathway - cell viability counter screen (AID 1159551); details: C3RL4 cells viability, ATP luminescence (CellTiter-Glo), 6 h; series mostly up to 92.4 µM; further: nearly all actives have a fitted effect of over 35% in size
# How it was run: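 In this counter screen, the RARE-luciferase line C3RL4 was exposed for 6 h at 37 C and 5% CO2 to compounds with retinol at 1 uM final. Cellular ATP, read by luminescence, served as the viability measure.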
# [3] = qHTS assay to identify small molecule antagonists of the retinoic acid receptor (RAR) signaling pathway (AID 1159552; further: nearly all actives have a fitted effect of over 50% in size); details: C3RL4 RARE luciferase reporter, retinol-stimulated, 6 h; series mostly up to 92.4 µM
# How it was run: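 Antagonism of retinol-induced RARE reporter activity was measured in C3RL4 cells. Exposure to compounds and 1 uM final retinol lasted 6 hr at 37 C, with luminescence as endpoint.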
# [4] = qHTS assay to identify small molecule agonists of the retinoic acid receptor (RAR) signaling pathway (AID 1159553); details: C3RL4 RARE luciferase reporter, agonist, 6 h; series mostly up to 73.3 µM
# How it was run: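 In this cell-based screen, 1,000 C3RL4 cells per well were cultured overnight, dosed with test chemicals in DMSO for 6 hr, and assessed for RARE luciferase luminescence.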
# Potency means the concentration at half of the fitted maximal effect.
structure (smiles),measurement,setting,value
[F][Sn]([c]1ccccc1)([c]1ccccc1)[c]1ccccc1,Potency,[1],0.692 µM (active)
same,Potency,[2],17.2 µM (active)
same,Potency,[3],0.243 µM (active)
CCC(C)Br (centres undefined),Potency,[1],inactive
same,Potency,[2],inactive
C[C@]12C/C(=C/O)C(=O)C[C@@H]1CC[C@@H]1[C@@H]2CC[C@@]2(C)[C@H]1CC[C@]2(C)O,Potency,[1],24.8 µM (active)
same,Potency,[2],inactive
same,Potency,[3],24.6 µM (active) and 26.6 µM (active)
Clc1ccc(C(Cl)(Cl)Cl)cc1Cl,Potency,[1],inactive
same,Potency,[2],inactive
CC[C@]1(O)CC[C@H]2[C@@H]3CCC4=CCCC[C@@H]4[C@H]3CC[C@@]21C,Potency,[1],inactive
same,Potency,[2],inactive
CC(=O)[O-].CC(=O)[O-].CC(=O)[O-].[Cr+3],Potency,[1],inactive
same,Potency,[2],inactive
Cc1ccc([N+](=O)[O-])[c]2c1[O][Hg]2,Potency,[1],3.01 µM (active)
same,Potency,[2],6.68 µM (active)
same,Potency,[3],1.5 µM (active)
O=C(O)[C@H](O)[C@@H](O)C(=O)O,Potency,[1],inactive
same,Potency,[2],inactive
CO/N=C(/C1=NOCCO1)c1ccccc1Oc1ncnc(Oc2ccccc2Cl)c1F,Potency,[1],inactive
same,Potency,[2],inactive
N#Cc1sc2c(=O)c3ccccc3c(=O)c=2sc1C#N,Potency,[1],9.77 µM (active)
same,Potency,[2],27.3 µM (active)
same,Potency,[3],30.6 µM (active)
Cc1ccc2cc3c(ccc4ccccc43)c3c2c1CC3,Potency,[1],inactive
same,Potency,[2],inactive
same,Potency,[3],inactive
BrCC(Br)(Br)Br,Potency,[1],inactive
same,Potency,[2],inactive
same,Potency,[3],inactive
Clc1ccc(C(c2ccc(Cl)cc2)C(Cl)Cl)cc1,Potency,[1],39.5 µM (active) and 38.9 µM (active)
same,Potency,[2],inactive
COC(=O)/C=C(\C)OP(=O)(OC)OC,Potency,[1],inactive
same,Potency,[2],inactive
same,Potency,[3],inactive
O=c1c2ccccc2c(=O)c2c1cc(Cl)c1[nH]c3c([nH]c12)c(Cl)cc1c(=O)c2ccccc2c(=O)c13,Potency,[1],inactive
same,Potency,[2],inactive
CNC(=O)/C=C(\C)OP(=O)(OC)OC,Potency,[1],inactive
same,Potency,[2],inactive
C=C(C)C(=O)[O][Sn]([CH2]CCC)([CH2]CCC)[CH2]CCC,Potency,[1],1.1 µM (active)
same,Potency,[2],7.7 µM (active)
same,Potency,[3],2.73 µM (active)
CC(O)C(=O)[O][Hg][c]1ccccc1 (centres undefined),Potency,[1],1.95 µM (active)
same,Potency,[2],13.7 µM (active)
CC(Cc1ccc(OCC(=O)O)cc1)NCC(O)c1csc(C(F)(F)F)n1 (centres undefined),Potency,[1],inactive
same,Potency,[2],inactive
CCN(CC)CCc1c[nH]c2ccccc12,Potency,[1],inactive
same,Potency,[2],inactive
same,Potency,[3],inactive
CC(=O)[O-].CC(=O)[O-].[Co+2],Potency,[1],inactive
same,Potency,[2],inactive
N#CSCc1ccccc1,Potency,[1],inactive
same,Potency,[2],inactive
same,Potency,[3],48.8 µM (active)
C1=CCC=C1,Potency,[1],inactive
same,Potency,[2],inactive
CN=C=O,Potency,[1],inactive
same,Potency,[2],inactive
CCCC[N+]1(C)CCCC1 (tested in a mixture with another compound),Potency,[1],inactive
same,Potency,[2],inactive
Cc1cnc2c(C(=O)O)c(Cl)ccc2c1,Potency,[1],inactive
same,Potency,[2],inactive
CCOC(=O)Cc1ccccc1,Potency,[1],inactive
same,Potency,[2],inactive
same,Potency,[3],inactive
CNN,Potency,[1],inactive
same,Potency,[2],inactive
Oc1ccc(Cl)c(Cl)c1,Potency,[1],inactive
same,Potency,[2],inactive
CCCCN(CCCC)C(=S)[S-].CCCCN(CCCC)C(=S)[S-].[Ni+2],Potency,[1],inactive
same,Potency,[2],inactive
same,Potency,[3],inactive
OCC(Br)CBr (centres undefined),Potency,[1],inactive
same,Potency,[2],inactive
CC(C)C(Nc1ccc(C(F)(F)F)cc1Cl)C(=O)OC(C#N)c1cccc(Oc2ccccc2)c1 (centres undefined),Potency,[1],inactive
same,Potency,[2],inactive
same,Potency,[3],inactive
C=CC(=O)[O][Sn]([CH2]CCC)([CH2]CCC)[CH2]CCC,Potency,[1],1.38 µM (active)
same,Potency,[2],6.11 µM (active)
same,Potency,[3],0.864 µM (active)
CC(=O)[O][Pb]([c]1ccccc1)([c]1ccccc1)[c]1ccccc1,Potency,[1],2.45 µM (active)
same,Potency,[2],9.69 µM (active)
same,Potency,[3],0.486 µM (active)
COc1ccc2[nH]cc(CCN(C(C)C)C(C)C)c2c1,Potency,[1],inactive
same,Potency,[2],inactive
same,Potency,[3],inactive
Clc1c(Cl)c(Cl)c(Cl)c(Cl)c1Cl,"activity change, negative = cytotoxicity",[1],0.339% [at 6.97 µM] (inactive)
same,"activity change, negative = cytotoxicity",[2],0.805% [at 8.39 µM] (inactive)
same,"activity, negative = inhibition",[3],2.67% [at 8.39 µM] (inactive)
same,activation,[4],-1.82% [at 8.36 µM] (inactive)
CN/C(=N\[N+](=O)[O-])NCc1cnc(Cl)s1,Potency,[1],inactive
same,Potency,[2],inactive
same,Potency,[3],inactive
same,Potency,[4],inactive
CC(Cl)CCl (centres undefined),Potency,[1],inactive
same,Potency,[2],inactive
same,Potency,[3],inactive
same,Potency,[4],inactive
Oc1cc(Cl)c(Cl)c(Cl)c1Cl,Potency,[1],inactive
same,Potency,[2],inactive
same,Potency,[3],53.2 µM (active)
same,Potency,[4],inactive
CN(C)CCc1c[nH]c2ccccc12,Potency,[1],inactive
same,Potency,[2],inactive
same,Potency,[3],inactive
same,Potency,[4],inactive
C#CCO,Potency,[1],inactive
same,Potency,[2],inactive
same,Potency,[3],inactive
same,Potency,[4],inactive
COC(=O)c1ccccc1S(=O)(=O)NC(=O)Nc1nc(C)nc(OC)n1,Potency,[1],inactive
same,Potency,[2],inactive
same,Potency,[3],inactive
same,Potency,[4],inactive
C[C@]12Cc3cn[nH]c3C[C@@H]1CC[C@@H]1[C@@H]2CC[C@@]2(C)[C@H]1CC[C@]2(C)O,Potency,[1],6.01 µM (active)
same,Potency,[2],inactive
same,Potency,[3],inactive
S=C=NCCc1ccccc1,Potency,[1],inactive
same,Potency,[2],inactive
same,Potency,[3],inactive
CCNS(=O)(=O)C(F)(F)C(F)(F)C(F)(F)C(F)(F)C(F)(F)C(F)(F)C(F)(F)C(F)(F)F,Potency,[1],inactive
same,Potency,[2],inactive
same,Potency,[3],inactive
C[C@H]1[C@H](c2ccc(Cl)cc2)SC(=O)N1C(=O)NC1CCCCC1,Potency,[1],inactive
same,Potency,[2],inactive
same,Potency,[3],inactive
same,Potency,[4],inactive
Brc1cccc(-c2ccccc2)c1,Potency,[1],inactive
same,Potency,[2],inactive
same,Potency,[3],inactive
same,Potency,[4],inactive
Nc1nc(N)c(N)c(N)n1,Potency,[1],inactive
same,Potency,[2],inactive
same,Potency,[3],inactive
same,Potency,[4],inactive
c1csc(-c2ccc(-c3cccs3)s2)c1,Potency,[1],inactive
same,Potency,[2],inactive
same,Potency,[3],inactive
same,Potency,[4],1.72 µM (active)
CSSC,Potency,[1],inactive
same,Potency,[2],inactive
same,Potency,[3],inactive
same,Potency,[4],inactive
CN,Potency,[1],inactive
same,Potency,[2],inactive
same,Potency,[3],inactive
same,Potency,[4],inactive
C=CC(=C)C,Potency,[1],inactive
same,Potency,[2],inactive
same,Potency,[3],inactive
same,Potency,[4],inactive
CC1CCCC1,Potency,[1],inactive
same,Potency,[2],inactive
same,Potency,[3],inactive
same,Potency,[4],inactive
CC1CN1 (centres undefined),Potency,[1],inactive
same,Potency,[2],inactive
same,Potency,[3],inactive
same,Potency,[4],inactive
COP(=O)(OC)Oc1ccc([N+](=O)[O-])cc1,Potency,[1],inactive
same,Potency,[2],inactive
same,Potency,[3],inactive
same,Potency,[4],inactive
Oc1ccc([C@H]2CNCc3c2ccc(O)c3O)cc1O,Potency,[1],inactive
same,Potency,[2],inactive
same,Potency,[3],inactive
same,Potency,[4],23.7 µM (active)
ClC1(Cl)C2(Cl)C3(Cl)C4(Cl)C(Cl)(Cl)C5(Cl)C3(Cl)C1(Cl)C5(Cl)C24Cl (centres undefined),Potency,[1],inactive
same,Potency,[2],inactive
same,Potency,[3],inactive
same,Potency,[4],inactive
O=[N+]([O-])c1cccc2cccc([N+](=O)[O-])c12,Potency,[1],inactive
same,Potency,[2],inactive
same,Potency,[3],54.7 µM (active)
same,Potency,[4],inactive
CCC1(CC)C(=O)N=C(O)NC1=O,Potency,[1],inactive
same,Potency,[2],inactive
same,Potency,[3],inactive
same,Potency,[4],inactive
COCCC#N,Potency,[1],inactive
same,Potency,[2],inactive
same,Potency,[3],inactive
same,Potency,[4],inactive
Cc1cc2c3c(c1)C(c1ccccc1)=N[C@@H](NC(=O)c1ccncc1)C(=O)N3CC2,Potency,[1],inactive
same,Potency,[2],inactive
same,Potency,[3],inactive
same,Potency,[4],inactive
CCCCC(CC)COC(=O)OOC(C)(C)C (centres undefined),Potency,[1],inactive
same,Potency,[2],inactive
same,Potency,[3],inactive
same,Potency,[4],inactive
Cc1ccn2nc(S(=O)(=O)Nc3c(F)cccc3F)nc2n1,Potency,[1],inactive
same,Potency,[2],inactive
same,Potency,[3],inactive
same,Potency,[4],inactive
COc1ccc2c3c1O[C@H]1[C@H](O)CC[C@H]4[C@@H](C2)N(C)CC[C@@]341,Potency,[1],inactive
same,Potency,[2],inactive
same,Potency,[3],inactive
Oc1cccc(Cl)c1Cl,Potency,[1],49.2 µM (active)
same,Potency,[2],inactive
same,Potency,[3],inactive
same,Potency,[4],inactive
CCCCCCCCCCCCCCn1cc[n+](C)c1,Potency,[1],19.5 µM (active)
same,Potency,[2],54.6 µM (active) and 60.4 µM (active)
same,Potency,[3],13.7 µM (active) and 24.1 µM (active) and inactive
same,Potency,[4],inactive
FC(F)C(F)(F)OCC(Cn1cncn1)c1ccc(Cl)cc1Cl (centres undefined),Potency,[1],48.7 µM (active)
same,Potency,[2],inactive
same,Potency,[3],24.2 µM (active)
same,Potency,[4],inactive
Nc1nc(N)nc(Cl)n1,Potency,[1],inactive
same,Potency,[2],inactive
same,Potency,[3],inactive
same,Potency,[4],inactive
CN1C2CCC(C)(C)C1CC(OC(=O)C(O)(c1cccs1)c1cccs1)C2 (centres undefined),Potency,[1],inactive
same,Potency,[2],inactive
same,Potency,[3],inactive
same,Potency,[4],inactive
O=C(NC(=O)c1ccccc1Cl)Nc1ccc(OC(F)(F)F)cc1,Potency,[1],inactive
same,Potency,[2],inactive
same,Potency,[3],inactive
same,Potency,[4],inactive
O=C(Nc1ccc(F)cc1F)c1cccnc1Oc1cccc(C(F)(F)F)c1,Potency,[1],inactive
same,Potency,[2],inactive
same,Potency,[3],inactive
same,Potency,[4],inactive
CCOP(=O)(Sc1ccccc1)Sc1ccccc1,Potency,[1],inactive
same,Potency,[2],inactive
same,Potency,[3],48.6 µM (active)
same,Potency,[4],inactive
Nc1ccccc1-c1ccccc1,Potency,[1],21.7 µM (active)
same,Potency,[2],inactive
same,Potency,[3],inactive
same,Potency,[4],inactive
COC(=O)c1cc(Oc2ccc(Cl)cc2Cl)ccc1[N+](=O)[O-],Potency,[1],inactive
same,Potency,[2],inactive
same,Potency,[3],inactive
same,Potency,[4],inactive
CC1(C)C(C=C(Cl)Cl)C1C(=O)OC(C#N)c1ccc(F)c(Oc2ccccc2)c1 (centres undefined),Potency,[1],inactive
same,Potency,[2],inactive
same,Potency,[3],inactive
same,Potency,[4],inactive
CCCCON=O,Potency,[1],inactive
same,Potency,[2],inactive
same,Potency,[3],inactive
same,Potency,[4],inactive
Nc1ccc(Cl)cc1C(=O)c1ccccc1F,Potency,[1],inactive
same,Potency,[2],inactive
same,Potency,[4],inactive
